# Test results taken from the supplement of paper PMC10127200.
# Where a name gives a salt, the structure may show the parent alone.
# Tests used:
# Test in all cases: Euclidean distance of Cell Painting phenotypic profile (signed KS, 77 features) to DMSO centroid (dimensionless distance); 5 or 10 uM (library dependent); higher = stronger phenotypic change vs DMSO (phenoactivity)
# Conditions in all cases: 48 h
# 786-O = test system: 786-O
# Method in brief: (§1)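 At 10 or 5 uM, as set by the library, and 0.1% DMSO final, compounds were applied for 48 h to five cancer lines and one healthy fibroblast line. Stained cells were imaged confocally at 20X in 9 fields per well, and Harmony extracted 77 features scored as signed Kolmogorov-Smirnov statistics against vehicle wells on the same plate. Profiles underwent plate-position correction, correlation weighting and replicate averaging at the top dose. Phenoactivity is the Euclidean distance from each such profile to the median vehicle profile.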
# A549 = test system: A549
# Method in brief: as §1
# DU145 = test system: DU145
# Method in brief: as §1
# FB = test system: FB
# Method in brief: as §1
# HEPG2 = test system: HEPG2
# Method in brief: as §1
# OVCAR4 = test system: OVCAR4
# Method in brief: as §1
SMILES,Euclidean distance (786-O),Euclidean distance (A549),Euclidean distance (DU145),Euclidean distance (FB),Euclidean distance (HEPG2),Euclidean distance (OVCAR4)
Cc1nc(Nc2ncc(C(=O)Nc3c(C)cccc3Cl)s2)cc(N2CCN(CCO)CC2)n1 [Dasatinib hydrochloride],3.83,4.46,4.71,3.53,2.21,4.45
Cc1ccc(O)c([C@H](CCN(C(C)C)C(C)C)c2ccccc2)c1 [Tolterodine tartrate],1.87,0.728,0.897,1.13,1.19,1.58
CN1CCC(NC(=O)c2cc(-c3c(O)cc(O)cc3Oc3ccc([N+](=O)[O-])cc3)on2)CC1,2.95,3.28,3.66,3.37,5.17,3.04
Oc1ccc(Nc2nc(-c3ccc(Cl)cc3)cs2)cc1,1.72,2.03,1.54,2.15,2.49,1.41
CSc1nc2cc(Cl)c(Oc3cccc(Cl)c3Cl)cc2[nH]1 [Triclabendazole],1.55,0.638,1.65,1.07,1.43,0.772
Cc1cc(OCc2nnc(SC3CCCC3)n2-c2cccnc2)ccc1-c1ccc(S(C)(=O)=O)cc1,3.57,3.4,3.15,2.69,3.86,3.73
CS(=O)(=O)Nc1ccc([N+](=O)[O-])cc1Oc1ccccc1 [Nimesulide],1.43,1.21,0.674,1.03,1.82,1.8
N=C(N)NC(=N)NCCc1ccccc1 [Phenformin HCl],1.03,1.71,1.14,1.15,1.56,0.844
S=c1nc[nH]c2nc[nH]c12 [6-Mercaptopurine (6-MP) Monohydrate],1.29,0.49,0.673,0.989,1.81,0.591
CO[C@@]1(NC(=O)CSC[C@@H](N)C(=O)O)C(=O)N2C(C(=O)O)=C(CSc3nnnn3C)CS[C@@H]21 [Cefminox Sodium],1.29,0.521,2.14,1.02,0.714,1.32
CCN(CC)Cc1cc(Nc2ccnc3cc(Cl)ccc23)ccc1O [Amodiaquine dihydrochloride dihydrate],3.19,3.25,1.79,3.65,3.36,2.54
CCCCc1oc2ccc(NS(C)(=O)=O)cc2c1C(=O)c1ccc(OCCCN(CCCC)CCCC)cc1 [Dronedarone],4.33,4.18,3.45,3.39,4.6,3.76
Oc1c(I)cc(Cl)c2cccnc12 [Clioquinol],1.29,1.03,1.05,1.37,0.894,1.24
COc1cc(O)c2c(c1)oc(=O)c1c3cc(O)c(O)cc3oc21 [Wedelolactone],1.08,1.94,1.02,2.37,2.5,2.37
C[C@H]1[C@H](OC(=O)CCC(=O)O)O[C@@H]2O[C@@]3(C)CC[C@H]4[C@H](C)CC[C@@H]1[C@@]24OO3 [Artesunate],1.44,2.06,1.01,1.66,1.03,1.88
NC12CC3CC(CC(C3)C1)C2 [Amantadine HCl],1.14,0.94,1.01,0.961,0.485,0.875
C[C@H](NC(=O)CCC(F)(F)F)C(=O)N[C@@H]1C(=O)N(CCO)c2ncccc2-c2ccccc21,0.859,0.929,1.3,0.741,0.66,1.09
CC(=O)OCC(=O)[C@@]1(O)CC[C@H]2[C@@H]3CCC4=CC(=O)C=C[C@]4(C)[C@H]3[C@@H](O)C[C@@]21C [Prednisolone Acetate],1.1,2.13,2.13,1.96,0.76,2.1
COc1cc2ncc(-c3ccccc3)nc2cc1OC [Tyrphostin AG 1296],1.46,1.34,1.58,1.3,1.42,1.6
NS(=O)(=O)c1cc(Cl)c(Cl)c(S(N)(=O)=O)c1 [Dichlorphenamide],0.93,0.762,0.774,0.872,0.87,1.01
CC(C)(Oc1ccc(Cl)cc1)C(=O)OCCOC(=O)c1cccnc1 [Etofibrate],0.948,0.732,0.949,1.01,0.725,0.894
CCCNCC(O)COc1ccccc1C(=O)CCc1ccccc1 (centres undefined) [Propafenone HCl],1.59,1.51,1.37,1.36,0.85,1.26
NCCc1ccc(O)c(O)c1 [Dopamine HCl],1.84,0.481,0.944,1.26,0.844,3.26
NS(=O)(=O)c1cc2c(cc1C(F)(F)F)NC(Cc1ccccc1)NS2(=O)=O (centres undefined) [Bendroflumethiazide],0.918,0.995,1.62,1.34,1.05,2.02
CC(=O)O[C@@]12CO[C@@H]1C[C@H](O)[C@@]1(C)C(=O)[C@H](O)C3=C(C)[C@@H](OC(=O)[C@H](O)[C@@H](NC(=O)OC(C)(C)C)c4ccccc4)C[C@@](O)([C@@H](OC(=O)c4ccccc4)[C@H]21)C3(C)C [Docetaxel],3.54,2.71,3.65,2.64,2.16,2.64
O=C1c2c(O)cccc2Cc2cccc(O)c21 [Dithranol],2.26,0.754,1.2,2.24,0.979,2.04
C[N+](C)(C)CCO.[Cl-] [Choline Chloride],0.795,0.549,0.73,0.801,0.682,1.46
COc1ccc(C[C@H](N)C(=O)N[C@H]2[C@@H](O)[C@H](n3cnc4c(N(C)C)ncnc43)O[C@@H]2CO)cc1 [Puromycin 2HCl],6.42,3.8,4.87,6.23,4.76,6
O=C1NC(=O)/C(=C/c2cccc(C(F)(F)F)c2)S1,1.83,1.41,0.82,1.49,0.755,0.797
